Source: PubChem BioAssay (National Center for Advancing Translational Sciences (NCATS))
Rows were chosen to be rich in hits. Some 21% of all compounds tested hit in one or more screens of this group.
Pf growth 48h – inhibits P. falciparum growth in the first generation, 48 h | P. falciparum luciferase growth in erythrocytes, 48 h | Potency, µM (titrated, usually from 28.7 µM), most hits filed as inhibitors | 310,000 tested, 5.9% active | AID 504832
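First compound was added to culture medium, then infected red cells at 0.1% parasitemia and 2% hematocrit (final). After incubation at 37 C under 5% CO2, luciferase detection reagent was dispensed and light output recorded.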
Pf growth 96h – P. falciparum growth inhibition at 96 hour, primary screen for plastid delayed-death inhibitors; AID 504834; Potency, µM (top dose mostly 28.7 µM), hits mostly inhibitors; 320,000 tested, 6.9% active; P. falciparum luciferase reporter growth, 96 h
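Delayed-death screen, second-generation endpoint: infected erythrocytes, 2% hematocrit, 0.05% parasitemia final; 96 hours at 37 C, 5% CO2; luciferase detection reagent; luminescence decrease equals reduced growth.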
NS1 function inh – blocks influenza NS1 protein function. Potency, µM (top dose mostly 46.1 µM). 270,000 tested, 0.4% active; calls by dose curve; further: actives are rising curves; nearly all actives have a fitted effect of over 50% in size
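Recovery from NS1-induced slow growth read by OD600 in budding yeast switched to galactose assay medium (pH 6.0, -URA) at 1:100 dilution. Compound 23 nl per well; the matching strain lacking NS1 serves as control.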
Giardia FBPA inh – blocks Giardia fructose-bisphosphate aldolase activity | Potency, µM (series often up to 59.6 µM), usual class: inhibitors | AID 2451 | A8B2U2 | 290,000 tested, 0.71% active | purified Giardia FBPA; further: nearly all actives have a fitted effect of over 55% in size
Target sequence (A8B2U2 whole entry, looked up): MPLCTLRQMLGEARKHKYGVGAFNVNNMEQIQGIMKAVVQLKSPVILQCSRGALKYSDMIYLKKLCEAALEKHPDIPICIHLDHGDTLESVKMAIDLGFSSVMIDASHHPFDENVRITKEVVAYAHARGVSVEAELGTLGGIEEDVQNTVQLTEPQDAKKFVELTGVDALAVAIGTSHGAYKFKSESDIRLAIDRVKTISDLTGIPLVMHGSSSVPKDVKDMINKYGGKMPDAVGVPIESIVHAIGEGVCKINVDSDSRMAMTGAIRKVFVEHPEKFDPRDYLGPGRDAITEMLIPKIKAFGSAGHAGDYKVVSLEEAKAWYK
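Giardia FBPA (40 nM reagent) was preincubated 10 min at RT with compound (up to 57.5 uM final), then substrate plus GAPDH/TPI/NAD/arsenate coupling system with diaphorase/resazurin was added; resorufin fluorescence (525/598 nm) was read after 20 min.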
Shiga toxin inh – blocks Shiga toxin action in Vero cells | Vero cells, Shiga toxin protein synthesis inhibition reporter | inhibition, % at 38.7 µM | 290,000 tested, 9.2% active; in the data active means inhibition mostly above about 28%, no sharp cut-off; inactive means mostly below about 43%
CHX counter – affects cycloheximide protein synthesis inhibition readout, counter-screen; cell reporter, cycloheximide protein synthesis inhibition counterscreen; max response, %; 300,000 tested, 12% active; in the data active means max response mostly above about 13%, no sharp cut-off; inactive means mostly below about 14%; further: read at 38.3 µM for the half of the compounds with a filed dose
Of the large screens only hits and unclear results are named; the others gave an inactive call. Unless noted, the call rests on the fitted dose curve; in most records, active means well fitted curve in the direction sought with a large enough effect; inconclusive means small, poorly fitted or top-dose-only effect, or another doubt; inactive means no such curve, though single readings can be large; an effect the other way counts as inactive or inconclusive.

Nc1nc2ccccc2n1C(=O)c1ccc(F)cc1	CHX counter 16
O=C(NC1CCCCCCC1)NC1CCCCC1	CHX counter 26
C/C(CC(=O)Nc1cccc(C(F)(F)F)c1)=N\NC(=O)c1ccncc1	Pf growth 96h inconclusive
Cc1cc(C)cc(NC2=CC(=O)CC(c3ccco3)C2)c1 (centres undefined)	none (no result: Pf growth 96h)
O=C1CN(C(=O)CSc2nc3ccccc3c(=O)n2CC2CCCO2)c2ccccc2N1 (centres undefined)	Pf growth 96h inconclusive (no result: NS1 function inh)
Cc1ccc(NC(=O)COc2coc(CN3CCc4ccccc43)cc2=O)cc1Cl	none (no result: NS1 function inh, Giardia FBPA inh, Shiga toxin inh, CHX counter)
C=CCN(CC=C)CC(O)Cn1c2ccccc2c2ccccc21 (centres undefined)	Pf growth 48h 5.9µM, Pf growth 96h inconclusive
COc1ccc(NC(=S)NC(=O)c2ccc(Br)o2)cc1	Shiga toxin inh 96, CHX counter 67
CCN(CCn1cccn1)Cc1nc(Cc2cccc(F)c2)no1	Pf growth 96h inconclusive
Nc1nncn1C(=O)c1cccs1	none (no result: Pf growth 96h)
O=C1C=C(Nc2ccc(Cl)cc2)CC(c2ccccc2)C1 (centres undefined)	Pf growth 48h inconclusive
Cc1c(C(=O)NC2CCC(C)CC2)oc2ccccc12 (centres undefined)	Shiga toxin inh 61, CHX counter 46 (no result: Giardia FBPA inh)
Cc1ccc(S(=O)(=O)N2CCN(C(=O)COC(=O)c3ccc(Br)o3)CC2)c(C)c1	Pf growth 48h inconclusive (no result: NS1 function inh, Giardia FBPA inh, Shiga toxin inh, CHX counter)
Cn1cc(C(=O)NCCc2ccccc2)c(=O)c2cc(S(=O)(=O)N3CCOCC3)ccc21	none (no result: Pf growth 48h, Pf growth 96h, Giardia FBPA inh, Shiga toxin inh, CHX counter)
c1csc(-c2nc3nc4ccccc4nc3n2Cc2ccc3c(c2)OCO3)c1	Pf growth 48h inconclusive, Giardia FBPA inh inconclusive, Shiga toxin inh 32.8, CHX counter 12.2
Cc1ccc(OCc2cccc(S(=O)(=O)N(C)C)c2)c([N+](=O)[O-])n1	none (no result: Giardia FBPA inh)
COc1ccc(-c2nc3c(c4c2CC(C)OC4)CN(CCC(C)C)CC3)cc1 (centres undefined)	none (no result: Pf growth 48h, Pf growth 96h, NS1 function inh, Shiga toxin inh, CHX counter)
CC(C)c1onc(C(=O)NCCc2ccccc2)c1[N+](=O)[O-]	Pf growth 96h inconclusive, Shiga toxin inh 82, CHX counter 53 (no result: NS1 function inh)
Cc1cc(C(F)(F)F)nc(SCC(=O)NC2CCCCC2)n1	Pf growth 96h inconclusive
CC(Sc1ccc(S(=O)(=O)N2CCN(C)CC2)cn1)C(=O)NC1CCCCC1 (centres undefined)	Pf growth 96h inconclusive (no result: NS1 function inh, Giardia FBPA inh, Shiga toxin inh, CHX counter)
CCN(CC)c1ccc(C=N/C(C#N)=C(\N)C#N)cc1	Shiga toxin inh 54, CHX counter 28 (no result: Pf growth 96h)
CC(C)CNC(=O)COC(=O)C1c2ccccc2Oc2ccccc21	none
COc1ccc(/C=N/NC(=O)c2cc(-c3cccn3C)n[nH]2)cc1OC	Pf growth 48h 13µM, Pf growth 96h 1.9µM
c1cncc(-c2cc(NCc3cccs3)ncn2)c1	none (no result: Pf growth 48h, Pf growth 96h, NS1 function inh, Shiga toxin inh, CHX counter)
Cc1nc(NCc2ccccc2)sc1C(=O)Nc1ccccc1	Shiga toxin inh 49.6, CHX counter 26.3 (no result: NS1 function inh)
Cc1ccc2c(Cl)cc(Cl)c(OCC(=O)N3CCCC3)c2n1	Shiga toxin inh 66.7, CHX counter 35.3 (no result: NS1 function inh)
CCS(=O)(=O)c1ccc2oc(SCC(=O)c3c(N)n(C4CC4)c(=O)[nH]c3=O)nc2c1	Pf growth 96h inconclusive (no result: NS1 function inh, Giardia FBPA inh, Shiga toxin inh, CHX counter)
O=C(NNC(=O)c1ccccc1F)c1ccco1	Shiga toxin inh 40
COc1ccc(C(=O)NCCCNC(=O)c2cnccn2)cc1Br	Pf growth 48h inconclusive, Pf growth 96h inconclusive
Cc1ccc(S(=O)(=O)NC(=O)NCCc2ccccc2)cc1	CHX counter 15 (no result: NS1 function inh)
CCOc1ccccc1N1CCN(C(=O)c2cccs2)CC1	Pf growth 96h inconclusive (no result: Shiga toxin inh)
CCOc1cc(CNCCCN2CCOCC2)ccc1OCC(=O)Nc1cccc2ccccc12	Pf growth 48h 2.9µM, Pf growth 96h 2.6µM
Brc1ccc(CNCc2cccs2)cc1	NS1 function inh inconclusive
N#Cc1c(N2CCSCC2)nsc1-c1ccccc1Cl	Pf growth 48h inconclusive, Pf growth 96h inconclusive, CHX counter 29
C=CCN(c1ccccc1)S(=O)(=O)c1cccc(C(=O)NNC(=O)c2ccncc2)c1	none (no result: NS1 function inh, Giardia FBPA inh, Shiga toxin inh, CHX counter)
CC(=O)O[C@]1(C)CC[C@]23CC1C(C)(C)C2CC[C@@H]3C (some centres undefined)	none (no result: Pf growth 48h, Pf growth 96h, NS1 function inh, Shiga toxin inh, CHX counter)
O=C(CSCc1ccc([N+](=O)[O-])cc1)Nc1ccccc1C(=O)O	Pf growth 96h 9.3µM
O=C(CSc1cccc[n+]1[O-])C12CC3CC(CC(C3)C1)C2	Pf growth 96h 4.1µM, Giardia FBPA inh inconclusive (no result: NS1 function inh)
COc1ccc(-c2c3c(=O)n(C)c(=O)n(C)c3cn2-c2ccccc2)cc1	Pf growth 48h inconclusive, Pf growth 96h inconclusive
CCC(C(=O)O/N=C(\N)c1ccc(C)cc1)c1ccccc1 (centres undefined)	none (no result: Pf growth 48h)
O=C1c2ccccc2C(O)(c2ccccc2)N1C1CC1 (centres undefined)	none
O=C1CN(C(=O)c2ccccc2F)c2ccccc2N1	none
CC(C)CC(NC(N)=O)C(=O)Nc1ccc2c(c1)OCO2 (centres undefined)	Pf growth 96h inconclusive, CHX counter 30 (no result: NS1 function inh)
Cc1cc(C)cc(NC(=O)CCCCCN2C(=O)[C@@H]3Cc4ccccc4CN3C2=O)c1	Pf growth 96h inconclusive (no result: Giardia FBPA inh)
COc1cc(OC)c2c(c1)OC(c1ccccc1)CC2=O (centres undefined)	none (no result: Pf growth 48h, Pf growth 96h, NS1 function inh, Shiga toxin inh, CHX counter)
Cc1cc(C(=O)Nc2ccc3c(c2)OCCO3)ccc1[N+](=O)[O-]	CHX counter 27 (no result: Shiga toxin inh)
Oc1oc(-c2ccccc2)nc1/C=N/c1ccccn1	Pf growth 96h 11.7µM
O=C(NCc1ccccn1)C(=O)Nc1cc2c3c(c1)CC(=O)N3CCC2	Pf growth 48h inconclusive (no result: NS1 function inh, Giardia FBPA inh, Shiga toxin inh, CHX counter)
O=[N+]([O-])c1cccc(-c2cnc3ccccc3n2)c1	Shiga toxin inh 63, CHX counter 24
CN(C)c1c(F)cc(C(=O)NCc2ccccc2)cc1F	CHX counter 20
Cc1ccc(C2SCC(=O)N2Cc2ccccc2)cc1 (centres undefined)	Pf growth 96h 13µM
O=C(/C=C/c1ccc(-c2ccccc2[N+](=O)[O-])o1)c1ccco1	Giardia FBPA inh inconclusive, Shiga toxin inh 113, CHX counter 37 (no result: NS1 function inh)
Cc1ccc(N(C(C)C(=O)N2CCOCC2)S(C)(=O)=O)cc1C (centres undefined)	Pf growth 48h inconclusive, Pf growth 96h 9.3µM
CCOC(=O)CC1CCCCN1C(=O)CCCn1nnnc1CN1CCC(C)CC1 (centres undefined)	Pf growth 48h inconclusive, Pf growth 96h inconclusive
CCOC(=O)C1(CCOc2ccccc2)CCN(Cc2cccc(OC)c2O)CC1	Pf growth 48h 0.586µM
O=C(COC(=O)CNS(=O)(=O)c1ccc(Br)cc1Cl)NCCc1ccccc1	none (no result: Giardia FBPA inh)
O=C(c1ccc2nc[nH]c2c1)N1CCN(c2cccc(Cl)c2)CC1	Pf growth 48h 13µM, Pf growth 96h 5.9µM (no result: Giardia FBPA inh)
O=C(CCc1nnc(-c2ccsc2)o1)N1CCc2c(Cl)cccc2C1	Shiga toxin inh 104.4, CHX counter 30.2
CCCn1c(C(C)Nc2nc(C)cs2)nc2cc(Cl)c(Cl)cc21 (centres undefined)	none
